AF4-AF9 inh – inhibitors of AF4 peptide binding to AF9, primary screen, biochemical, AlphaScreen, biotin-AF4 peptide, FLAG-AF9, single point; inhibition, % at 10 µM; 350,000 compounds, 0.47% hits; AID 651704, 2012;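 active = every replicate reaching a set inhibition limit, whatever the replicate mean, cut at about 25% in these data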;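 also: 0% = plate neutral control median and 100% = total signal loss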
Target sequence (P42568 whole entry, looked up): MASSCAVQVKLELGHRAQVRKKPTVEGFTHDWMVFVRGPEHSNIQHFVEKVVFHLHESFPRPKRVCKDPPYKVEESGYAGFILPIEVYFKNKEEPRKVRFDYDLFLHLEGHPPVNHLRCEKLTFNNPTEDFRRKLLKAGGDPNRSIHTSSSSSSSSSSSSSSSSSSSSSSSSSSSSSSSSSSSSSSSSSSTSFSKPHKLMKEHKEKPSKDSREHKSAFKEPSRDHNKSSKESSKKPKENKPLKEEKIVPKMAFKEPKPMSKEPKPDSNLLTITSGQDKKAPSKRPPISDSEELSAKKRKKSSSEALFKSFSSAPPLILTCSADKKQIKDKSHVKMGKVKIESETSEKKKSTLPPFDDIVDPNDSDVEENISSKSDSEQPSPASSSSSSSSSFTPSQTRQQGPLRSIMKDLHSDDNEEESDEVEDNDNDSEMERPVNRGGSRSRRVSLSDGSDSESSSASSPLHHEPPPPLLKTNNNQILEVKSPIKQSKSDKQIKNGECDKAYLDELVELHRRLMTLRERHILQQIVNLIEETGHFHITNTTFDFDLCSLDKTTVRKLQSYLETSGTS
RAD52 inh – RAD52 DNA annealing inhibitors, primary screen, biochemical, FRET, single point, set 2. DNA repair protein RAD52 homolog (Homo sapiens), P43351. recombinant RAD52 DNA annealing, FRET fluorescence. inhibition, % at 18.7 µM. 360,000 compounds, 0.46% hits. AID 651710, 2012;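 active = every replicate showing at least 50% inhibition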
ERAP1 inh – human ERAP1 aminopeptidase inhibitors, primary screen, biochemical, single point, plate reader; Endoplasmic reticulum aminopeptidase 1 (Homo sapiens), Q9NZ08; recombinant ERAP1, Leu-AMC fluorescence, 60 min; inhibition, % at 10.7 µM; 340,000 compounds, 0.15% hits; AID 652197, 2013;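 active = mean replicate inhibition of at least 30%, or all replicates individually reaching that 30% level; inactive = mean below 30% and not every replicate reaching it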;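 also: 0% = neutral control wells and 100% = L-leucinethiol positive control wells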
FGF22 binding – binders of human FGF22 protein, primary screen, FGF22 synaptogenesis inhibitor project, biophysical, thermal shift, single point; 340,000 compounds, 1.5% hits; recombinant FGF22 thermal shift, SYPRO orange fluorescence; percent of sucrose octasulfate shift, DMSO zero; activity (Tm shift, normalised), % at 9.99 µM; Fibroblast growth factor 22 (Homo sapiens), Q9HCT0; AID 651658, 2012;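 active = mean Tm shift, scaled 0 neutral to 100 positive control, at about 1.3% or above, every replicate too, limit read from the data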
DENV2 CPE – inhibitors of DENV2 cytopathic effect, primary screen, cell-based, plate reader, single concentration; DENV2-infected cells, cytopathic effect rescue; CPE inhibition, % at 9.99 µM; 350,000 compounds, 1.7% hits; in the data active = CPE inhibition above about 20%, passing the limit was not always enough; tested in BHK-21 cells;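 also: 0% = median of neutral control wells and 100% = median of positive control wells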
The depositor's hits bear a star; ? = inconclusive; nt = no result given; ! = repeats disagree. Rows were chosen to be rich in hits. Some 4% of all compounds tested hit in one or more screens of this group.

SMILES	AF4-AF9 inh	RAD52 inh	ERAP1 inh	FGF22 binding	DENV2 CPE
COCC(=O)N(C)C[C@H]1Oc2cc(C#CCC3CCCC3)ccc2S(=O)(=O)N([C@@H](C)CO)C[C@@H]1C	4.2	10.6	nt	-0.1	-2.4
CC(=O)C1=C(O)C(=O)N(Cc2cccnc2)C1c1ccc(C(C)C)cc1 (stereo not given)	-2.0	-11.2	0.0	43.2*	?
CC(C)CC#Cc1ccc2c(c1)O[C@H](CN(C)C(=O)CC1CC1)[C@H](C)CN([C@H](C)CO)S2(=O)=O	1.3	10.1	0.1	-0.4	5.3
O=C(C[C@H]1C=C[C@@H](NC(=O)c2ccncc2)[C@@H](CO)O1)Nc1ccccc1	-5.5	-12.5	-2.3	nt	-4.3
C[C@@H]1CCCCO[C@H](CN(C)C(=O)c2ccccc2)[C@@H](C)CN([C@@H](C)CO)C(=O)c2cc(NC(=O)Nc3ccc4c(c3)OCO4)ccc2O1	-0.6	-2.2	-4.5	-0.4	22.5*
COc1cccc(-n2c(=O)c3ccccc3n(CC(=O)NCC3CCCO3)c2=O)c1 (stereo not given)	-0.1	-1.7	-1.7	-0.2	-5.1
COc1ccccc1NC(=O)N1CCCCN2[C@H](CO)[C@@H](c3ccc(C#CC4CCCC4)cc3)[C@@H]2C1	-4.4	-7.5	-2.9	-1.0	36.1*
COc1ccc(CN2CCN(CCC(C)C)C(CCO)C2)cc1Cn1cccn1 (stereo not given)	-0.1	-15.5	-1.4	42.3	12.4
CC(C)[C@H](NC(=O)c1ccccc1)C(=O)OCC(=O)/C=C1/N(C)c2ccccc2C1(C)C	2.0	-24.5	-3.6	43.5*	0.3
C[C@@H]1CN([C@@H](C)CO)C(=O)c2cc(NS(=O)(=O)c3cn(C)cn3)ccc2O[C@@H]1CN(C)S(C)(=O)=O	-1.6	-6.5	0.4	0.0	-0.8
COC(=O)c1cccc(NC(=S)Nc2cc(Cl)ccc2OC)c1	1.5	-23.4	-0.7	43.3*	1.6
COc1ccc(-c2ccc3c(c2)[C@H]2[C@H](CCN2S(=O)(=O)c2ccc(OC)cc2)[C@@H](CO)N3)cc1	nt	nt	nt	-0.2	-23.9
COc1ccc(NC(=O)Nc2ccc3c(c2)C(=O)N([C@@H](C)CO)C[C@H](C)[C@@H](CN(C)Cc2ccncc2)OCCCC[C@H](C)O3)cc1	2.0	11.7	-0.4	0.5	nt
Cc1noc(C)c1NC(=O)N(C)C[C@H]1OCCCC[C@@H](C)Oc2ccc(NC(=O)c3ccccc3)cc2C(=O)N([C@@H](C)CO)C[C@H]1C	0.3	-0.6	0.9	nt	2.9
O=C(CC1CC1)N[C@H]1C[C@@H]2O[C@H](CO)CC[C@@H]2O[C@@H]1CCc1ccc(C#Cc2ccccc2)cc1	-4.1	30.8	-0.2	-0.2	28.2*
O=Cc1cn(CC(=O)Nc2ccccc2)c2ccccc12	-2.3	-23.6	-2.5	0.0	5.2
O=Cc1ccc(F)c([B-](F)(F)F)c1	-2.3	-19.5	0.2	43.5*	-12.2
CNC[C@@H]1Oc2ncc(-c3ccc(OC)cc3)cc2C(=O)N([C@H](C)CO)C[C@H]1C	-1.6	nt	nt	nt	nt
CN(CC(=O)Nc1cccc(F)c1)C(=O)CNS(=O)(=O)c1ccc(N(C)C)c([N+](=O)[O-])c1	-6.2	-3.7	-2.5	0.0	89.5*
CCCCCCc1c(O)nc(SCCN2CCOCC2)[nH]c1=O	-8.2	-3.0	4.7	44.2*	0.5
Cn1cc(CN2CCN(CCc3ccccc3)C(CCO)C2)cn1 (stereo not given)	0.7	-17.3	-2.3	43.8*	-6.5
COc1ccc(CN(C)C[C@@H]2OCCCC[C@H](C)Oc3ccc(NS(=O)(=O)c4ccc(F)cc4)cc3C(=O)N([C@H](C)CO)C[C@@H]2C)cc1	13.2	52.8*	2.0	-0.2	6.7
CN(C)S(=O)(=O)c1ccccc1C#N	-15.5	-11.8	-1.1	0.0	0.5
COc1ccc(NC(=O)Nc2ccc3c(c2)C(=O)N([C@@H](C)CO)C[C@H](C)[C@@H](CN(C)C(=O)Nc2ccccc2)OCCCC[C@H](C)O3)cc1	-2.4	17.1	5.0	-0.3	1.2
O=C(Nc1nc(-c2ccco2)c(-c2ccco2)s1)c1ccc(F)cc1F	4.7	-10.3	2.4	0.1	68.2*
